The list is not random: actives were taken first. Their share in the collection is about 0.79%.
AddAB inh = less growth of phage-infected E. coli with AddAB; actives 0.29% (n = 330,000); E. coli expressing H. pylori AddAB, absorbance growth; AID 435030; inhibition, % at 11.9 µM; in the data active = inhibition above about 12%;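 also: 0% = vehicle wells of infected cells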
E coli growth-1 = counter-screen for AddAB inhibitors: E. coli growth inhibition; E. coli V3065 growth, OD600 absorbance, 18 h; inhibition, % at 11.9 µM; actives 0.27% (n = 330,000);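 active = inhibition above the campaign's mean inhibition across all tested compounds plus 3 SD, cut at about 9.9% in these data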;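 also: uninfected addAB+ strain grown without phage in ampicillin broth; 0% = DMSO wells and 100% = ciprofloxacin 0.95 µg/ml wells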
AI-2 QS modul = Vibrio harveyi AI-2 quorum sensing modulation. Vibrio harveyi JMH597 AI-2 luminescence/OD600 ratio, 9 h; stronger effect = lower value; strain lacks LuxN and CqsS sensors; 0 = neutral-control median. activity change, % at 7.5 µM. actives 0.4% (n = 300,000). AID 2094; in the data active = activity change below about -75%, passing the limit was not always enough; inconclusive = no clear call, values can overlap the other calls;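 also: luminescence divided by OD600 gain over 9 h not by final OD600 alone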
E coli growth-2 = inhibitors of Escherichia coli growth; OD600, 23 h; stronger effect = lower value; actives 0.21% (n = 330,000); OD600 absorbance (no concentration beside the values); AID 1053175;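 active = OD600 absorbance below the run mean of sample wells minus 3.6 SD, in any replicate, cut at about 0.56 in these data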
Tat export inh = inhibitors of E. coli Tat protein transport | actives 0.036% (n = 340,000) | E. coli MC4100 TorA-mCherry Tat export, fluorescence | inhibition, % at 10 µM | AID 488895;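 active = mean replicate inhibition at least 50% and at least half of replicates individually reaching 50%; inconclusive = only one of the two criteria met; inactive = neither criterion met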;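 also: exported cargo escapes ClpAP degradation while cytoplasmic cargo is degraded and loses fluorescence; 0% = median of neutral control wells and 100% = median of NaSCN control wells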
phage Ecoli inh = E. coli growth loss with phage present | growth absorbance | inhibition, % at 11.9 µM | actives 0.26% (n = 360,000) | AID 651602; in the data active = inhibition above about 11%
Starred values were filed as active, the others as inactive; i = inactive; ? = inconclusive; . = not tested or not shown.

SMILES	AddAB inh	E coli growth-1	AI-2 QS modul	E coli growth-2	Tat export inh	phage Ecoli inh
Nc1c(Cl)ncnc1NN=Cc1ccccn1	.	.	.	0.444*	.	.
O=C(NC(=S)NNC(=O)c1ccccc1O)c1ccc([N+](=O)[O-])cc1	11.0	16.1*	15.1	.	11.8	5.8
COc1ccc(/C=C2\SC(=O)N(CCNC(=O)C3CC(=O)N(c4ccccc4)C3)C2=O)cc1 (configuration not stated)	9.1	12.0*	14.3	0.705	6.7	3.1
O=C(NCc1nc2ccccc2[nH]1)C1=CC(c2coc3ccccc3c2=O)CC(OCc2ccc(CO)cc2)O1 (configuration not stated)	.	.	.	0.679	.	.
Nc1ncncc1-c1ccc([N+](=O)[O-])cc1	3.9	2.3	7.2	0.362*	21.6	1.0
O=C(COc1ccccc1)Nc1ccc(S(=O)(=O)N2CCCC2)cc1	1.6	2.2	-94.9*	0.75	0.6	6.9
COC1C=CO[C@@]2(C)Oc3c(C)c(O)c4c(O)c(c5c(nc6cc(C)ccn65)c4c3C2=O)NC(=O)C(C)=CC=CC(C)C(O)C(C)C(O)C(C)C(OC(C)=O)C1C (some centres not stated)	.	.	.	0.062*	.	.
Cc1ccc(NS(=O)(=O)c2ccc(OCC(=O)NCc3ccco3)cc2)cc1	9.7	13.4*	-54.5	0.752	-1.5	3.2
CCN1C(=O)C2C(c3ccc(C)cc3)N3C(=O)N(c4ccccc4)C(=O)[C@@]3(C)C2C1=O (some centres not stated)	.	.	.	0.68	.	.
CC(C)C[C@@H]1CN=C(N)N1C[C@@H]1CCCN1C[C@@H](C(C)C)N1C[C@@H](Cc2ccccc2)N(CCc2ccc(Cl)c(Cl)c2)C1=N	0.7	-1.1	.	0.07*	7.8	2.6
CC1CCN(C(=O)c2ccc(S(=O)(=O)N3CCCC3)cc2)CC1	3.7	-0.7	.	0.677	54.5*	3.3
COc1cccc(-c2nnc(NC(=O)c3ccc(Cl)s3)o2)c1	8.7	0.0	?	0.474*	-15.5	-1.2
O=C(CCc1ccccc1)NNC(=S)NC(=O)c1ccccc1	-4.6	-6.2	-308.8*	0.675	-7.9	-4.2
CC(=O)c1cccc(NC(=O)CCC(=O)c2ccc(F)cc2)c1	.	.	-6.5	0.666	5.7	0.2
Cc1nc2sc3c(c2c(=O)n1N=Cc1ccco1)CCCC3	.	.	.	0.709	.	.
Cc1ccc(C(=O)NC(=S)Nc2ccccc2C(F)(F)F)cc1	0.3	-0.3	-87.1*	0.711	1.2	1.5
CCOc1ccc(N2C(=O)C(=Cc3ccccc3OCC(=O)OC)N(CC(=O)OC)C2=S)cc1	.	.	.	0.74	.	.
Cc1cccc(CCN2C(N(C)C)=NCC2Cc2ccccc2)c1 (configuration not stated)	.	.	.	0.695	.	.
CC(=O)Nc1cccc(C(=O)/C=C/c2ccc[nH]2)c1	8.3	10.7*	12.1	0.601	-15.3	7.3
Cc1ccc(Nc2cc(C)c3c(O)cccc3n2)cc1C	3.9	1.6	-16.0	0.503*	7.5	1.2
Cc1ccccc1OCC(=O)Nc1ccc(S(=O)(=O)N2CCCC2)cc1	-0.8	3.7	-78.8*	0.63	-4.1	4.5
CNC(=S)/N=C/NOCc1ccc(Cl)cc1Cl	5.5	7.2	8.0	.	-2.3	7.9
CN(C)CCOc1ccc(-c2c(-c3ccccc3)sc3ccccc23)cc1	0.2	-0.8	.	0.336*	13.4	2.9
COc1ccc(NC(=O)C2Cc3cccc(OC)c3O/C2=N\O)cc1 (configuration not stated)	3.3	2.4	-54.3	.	5.3	1.8
CCc1ccc(OCC(=O)N/N=C(\C)c2ccc(O)cc2O)cc1	1.2	-0.7	-78.0*	.	2.2	3.1
SMILES	AddAB inh	E coli growth-1	AI-2 QS modul	E coli growth-2	Tat export inh	phage Ecoli inh
O=C(NNC(=S)NC(=O)c1ccccc1)c1ccc([N+](=O)[O-])cc1	-2.8	-1.5	?	0.601	-2.1	-8.5
O=C(NNc1ccc(Cl)cc1)c1sccc1Cl	-0.2	1.9	-43.3	0.498*	3.8	1.2
O=C(CSc1nc2ccc(Cl)cc2[nH]1)Nc1ccc2c(c1)CCC2	4.5	0.2	-25.4	.	2.4	4.3
CC(=O)Nc1ccc(SCCN2CCC(O)CCC2=O)cc1 (configuration not stated)	.	.	.	0.639	.	.
O=c1ccc2[n+]([O-])c3ccc(O)cc3oc-2c1	.	.	-417.8*	0.663	i	-1.2
CC(C)(C)c1ccc(C2(C)NC(=O)N(CC(=O)Nc3ccc4c(c3)OCO4)C2=O)cc1 (configuration not stated)	-0.7	-0.1	-59.5	0.685	-3.7	0.0
O=C(CN1CCOCC1)NN=C/C=C/c1ccccc1	.	.	.	0.665	.	.
O=[N+]([O-])c1c(Nc2ccc(O)cc2)cc(Cl)c2nonc12	-3.5	-1.8	-174.4*	0.602	-5.3	0.6
CC1=Nc2cc(C(=O)NCc3ccco3)ccc2Sc2ccc(C)cc21	7.3	-2.5	-98.4*	0.665	-4.5	3.7
COCC(=O)NN=Cc1ccccc1OC/C=C/c1ccccc1	.	.	.	0.729	.	.
Cc1ccc(CN2CCN(N=Cc3cc(Br)ccc3F)CC2)cc1	.	.	.	0.649	.	.
O=[N+]([O-])c1ccc(NC(=S)NCCc2ccc(F)cc2)cc1	10.9	9.7	?	0.461*	-13.8	9.1
CC1(C)CC(=O)C=C(NCCN2CCN(C(=O)Nc3ccccc3)CC2)C1	-0.7	-1.9	19.0	0.642	52.3*	1.6
CCN(CC)c1ccc(C=NNC(=O)c2c(-c3ccccc3)noc2C)cc1	.	.	.	0.64	.	.
COc1cccc(-n2nnnc2S(C)(=O)=O)c1	1.9	0.8	-86.9*	.	-38.6	.
O=[N+]([O-])c1ccc(NN=Cc2cccc([N+](=O)[O-])c2)cc1	.	.	.	0.7	-0.2	2.2
O=C(/C=C/c1ccc([N+](=O)[O-])cc1)c1cccs1	0.1	2.0	9.8	0.7	-1.1	2.9
O=C(C[n+]1ccccc1)c1ccc(-c2ccccc2)cc1	1.5	1.1	26.4	0.676	7.1	4.9
C(=Nn1cnnc1)c1cn(Cc2ccccc2)c2ccccc12	.	.	.	0.695	.	.
O=C(NN=Cc1ccc(N2CCOCC2)cc1)C1COc2ccccc2O1 (configuration not stated)	.	.	.	0.656	.	.
COC(=O)C1C(O)C(C)C(O)C(C)(O)/C=C\C=C(/C)C(=O)Nc2c(C)c(OC(C)=O)c3c(c2O)C(=O)C(C)=C2OCOC(=C23)/C(C)=C/C(C)(O)C(O)C(C)C1O (configuration not stated)	0.3	-2.2	-159.8*	.	65.0*	7.5
Clc1ccc2[nH]c3c(c2c1)CCc1cn[nH]c1-3	1.3	-0.9	10.6	0.562*	3.0	2.1
C/C(CCc1ccc2c(c1)OCO2)=N\NC(=O)c1ccccc1	1.4	-0.8	11.1	.	-6.8	4.1
Cc1ccc(C(=O)NCC(=O)Nc2ccccc2C(F)(F)F)cc1	0.3	-1.0	-3.6	0.688	-1.3	4.5

Screens (PubChem BioAssay)
